# Results: the OligoGym collection
# Columns and labels:
# Test in all cases: pooled miR-30 sensor sort-seq; sequence = guide strand
# Conditions in all cases: shRNA
# TDRD10 = molecular target: TDRD10
# TDRD7 = molecular target: TDRD7
# TDRKH = molecular target: TDRKH
# TGFB1I1 = molecular target: TGFB1I1
# TMEFF2 = molecular target: TMEFF2
# TMEM218 = molecular target: TMEM218
# TMEM8B = molecular target: TMEM8B
# TNFAIP6 = molecular target: TNFAIP6
# TNPO2 = molecular target: TNPO2
# TP73 = molecular target: TP73
# TPPP3 = molecular target: TPPP3
# TPPP2 = molecular target: TPPP2
# TP53I13 = molecular target: TP53I13
# TPRX1 = molecular target: TPRX1
# TRAPPC2L = molecular target: TRAPPC2L
# TRAPPC2 = molecular target: TRAPPC2
# TRAFD1 = molecular target: TRAFD1
# Further: reference of the scale not given here.
sequence,measurement,setting,value
TTTTGTGGACATCAAGAGGGTT,sensor-assay potency score (higher = more potent),TDRD10,-0.194
TAGAAGGTCACTGAGCTTGTTC,sensor-assay potency score (higher = more potent),TDRD7,-0.0033
TAGTGTAGGGAAACCTAGCTGT,sensor-assay potency score (higher = more potent),TDRD7,-0.0859
TCTGTGTCCACATCAATCCGAG,sensor-assay potency score (higher = more potent),TDRKH,-0.281
TTTCTTGTAGAAACCGAGGTGG,sensor-assay potency score (higher = more potent),TDRD7,0.248
TTGTGTACTAATTCTAGCCCAA,sensor-assay potency score (higher = more potent),TDRKH,0.0219
TGACTTGTCACATATAGCCTTC,sensor-assay potency score (higher = more potent),TDRD7,-0.332
ATGAACATGACCACAGCCCAGG,sensor-assay potency score (higher = more potent),TDRD10,-1.56
ATGTCCTTCAACATGTCTGGGA,sensor-assay potency score (higher = more potent),TDRKH,-0.897
TAGAAGGTACAGAATTTCCTCC,sensor-assay potency score (higher = more potent),TDRD10,0.0428
ATCTTCTGAAACTTTCTCCAGT,sensor-assay potency score (higher = more potent),TDRKH,-0.507
TTATAAGTCTTGATAGTAGTAA,sensor-assay potency score (higher = more potent),TDRKH,-0.315
TCCAACACTCCATTCTTCCCAA,sensor-assay potency score (higher = more potent),TDRD10,-0.74
TTCACGAACAGTTTTCGCTTGT,sensor-assay potency score (higher = more potent),TDRD10,0.41
AAGATTGCCAACATACACCTCT,sensor-assay potency score (higher = more potent),TDRD10,0.896
TTAATATTGGCTCCTTGCCGGC,sensor-assay potency score (higher = more potent),TDRKH,-1.54
TAAGTTCCTGAAGCAACCGATC,sensor-assay potency score (higher = more potent),TGFB1I1,-1.43
TTTATTGCAGGAGCCACAGAGG,sensor-assay potency score (higher = more potent),TGFB1I1,-1.1
TTGTGTTATCTTGACATCGACC,sensor-assay potency score (higher = more potent),TMEFF2,-0.895
ATCTTAACTTCCACTTCTGGGG,sensor-assay potency score (higher = more potent),TMEM218,-0.795
TATCTATGCATGACAGTTTGGG,sensor-assay potency score (higher = more potent),TMEM8B,-0.202
TCCATGTCGGTCAAGCTGCAGA,sensor-assay potency score (higher = more potent),TMEM8B,-1.7
TATTTCAACATAATCAGCCAAG,sensor-assay potency score (higher = more potent),TNFAIP6,-1.38
TTCTCTGTGGTACACACCGGCT,sensor-assay potency score (higher = more potent),TNFAIP6,-1.32
TTTTCCAGCAGTGTCTTGGGTG,sensor-assay potency score (higher = more potent),TNPO2,-0.0437
AATCTTATAAAACATGTCCCGA,sensor-assay potency score (higher = more potent),TNPO2,-0.983
TTTCACGACGTCGGTCACGTGC,sensor-assay potency score (higher = more potent),TP73,-1.03
ACTGTCGTCCAGGATGTCCTGC,sensor-assay potency score (higher = more potent),TPPP3,-0.739
TTGGGAGGTGAAATACTCGATG,sensor-assay potency score (higher = more potent),TP73,-0.725
TTGCCATTCATCTCTTGCCCAC,sensor-assay potency score (higher = more potent),TPPP3,-1.13
TAGAGTTTCTTCAAGAGCGGGG,sensor-assay potency score (higher = more potent),TP73,0.308
TCGTCCAGGATGTCCTGCCGTC,sensor-assay potency score (higher = more potent),TPPP3,-0.707
TGTAACCACTCACATAGCCTGT,sensor-assay potency score (higher = more potent),TPPP2,-0.785
TCGAAGTAGGTGCTGTCTGGTT,sensor-assay potency score (higher = more potent),TP73,-0.818
TCGTGTGTAGGTCACTCTTGGT,sensor-assay potency score (higher = more potent),TP53I13,-1.06
TGACTTGAACAGACACAGCCCC,sensor-assay potency score (higher = more potent),TP53I13,-0.111
TAGCCATACAAGCATAGGCCAG,sensor-assay potency score (higher = more potent),TP53I13,-1.71
TTGTAGGCGCTCACGTAGCCAC,sensor-assay potency score (higher = more potent),TPPP3,-1.01
TTGTAACCACTCACATAGCCTG,sensor-assay potency score (higher = more potent),TPPP2,-0.748
TCTGGTTCCAGAGAGCTCCAGA,sensor-assay potency score (higher = more potent),TP73,0.275
TTGGGTGTAGCTGCCGAACTGT,sensor-assay potency score (higher = more potent),TP73,-0.212
TTACACATGAAGTTGTACAGGA,sensor-assay potency score (higher = more potent),TP73,1.03
TTGGTCGCCAGCTCTTCCAGGG,sensor-assay potency score (higher = more potent),TPPP3,-0.176
TCTTTGAACTGTTGAAACGTGA,sensor-assay potency score (higher = more potent),TPPP2,-0.298
TTGTCAGTCATCTCTTCCCGTC,sensor-assay potency score (higher = more potent),TPPP2,-0.714
TTATTGTTTTCCAAGCTCCCTG,sensor-assay potency score (higher = more potent),TPPP2,-0.417
TGTAGCTGCCGAACTGTGCGGG,sensor-assay potency score (higher = more potent),TP73,-0.215
TTGCAGTCCTTGCACAGCTTGG,sensor-assay potency score (higher = more potent),TPPP3,-0.971
TTGATGATTCTCCAAACGCAGC,sensor-assay potency score (higher = more potent),TPPP2,-1.67
TTCTTGGCCTTGACTTTGCTGA,sensor-assay potency score (higher = more potent),TPPP2,-0.996
TGAGCCTCTGTCCTGGAGCTGG,sensor-assay potency score (higher = more potent),TP53I13,-1.27
TTGAACTGTTGAAACGTGATGG,sensor-assay potency score (higher = more potent),TPPP2,0.216
TACACAGCTGCTGTTACACATG,sensor-assay potency score (higher = more potent),TP73,-0.991
TAGTACGTGTCCTCGTCTCCAT,sensor-assay potency score (higher = more potent),TP73,-0.503
TTGAACTCCTCATAGTTGATGA,sensor-assay potency score (higher = more potent),TPPP3,-0.547
TTTGCTGAACACGATGTCCACG,sensor-assay potency score (higher = more potent),TPPP2,-0.579
TTTCCGTCAGCCACCTTGCAGT,sensor-assay potency score (higher = more potent),TPPP3,-0.592
TTGACTTTGGAGAAGACGATGT,sensor-assay potency score (higher = more potent),TPPP3,-0.378
TTGTTGTTCATTTCAGTGCCAC,sensor-assay potency score (higher = more potent),TPPP2,0.0122
TTGCTGGTGTCTGTCAAACGGT,sensor-assay potency score (higher = more potent),TPPP2,-1.11
TCACTCTTGGTGACACCTGCGG,sensor-assay potency score (higher = more potent),TP53I13,-0.664
TTGTAAACAGGCATGGCCCGGA,sensor-assay potency score (higher = more potent),TP73,0.143
TGGAGCAGACTGTCCTTCGTTG,sensor-assay potency score (higher = more potent),TP73,-1.24
TTTCACAGTAGATCCATGCCTT,sensor-assay potency score (higher = more potent),TP53I13,0.393
TTCAGCACAGCAGCCACTGTGT,sensor-assay potency score (higher = more potent),TP53I13,-0.771
TTGTTGCTTTAGTAGCGCCAGT,sensor-assay potency score (higher = more potent),TPPP2,-1.46
TGAACCACACCTGCAGCTGTTG,sensor-assay potency score (higher = more potent),TPRX1,-0.826
TTCGTTGTCTCGAAGGGCTGTG,sensor-assay potency score (higher = more potent),TRAPPC2L,0.76
TTCAAGTACATGTTGTTCGATA,sensor-assay potency score (higher = more potent),TRAPPC2,-0.28
TATACCTTGTAGTCCTCCGTGG,sensor-assay potency score (higher = more potent),TRAPPC2L,0.16
TACCTTGTAGTCCTCCGTGGGG,sensor-assay potency score (higher = more potent),TRAPPC2L,-0.92
TTCTATTGTGGAAAACATCTGA,sensor-assay potency score (higher = more potent),TRAFD1,0.311
TTTTGCTTTAGTGACGCCCACA,sensor-assay potency score (higher = more potent),TPPP3,-1.34
TTGAGAGAACATGCACAGCTGC,sensor-assay potency score (higher = more potent),TRAPPC2L,-0.482
TTGAACCACACCTGCAGCTGTT,sensor-assay potency score (higher = more potent),TPRX1,-0.741
TTGTGTAGCTTCCGGAACATGC,sensor-assay potency score (higher = more potent),TRAPPC2L,-0.801
TTCCTGCTTAGTATCATCCAGG,sensor-assay potency score (higher = more potent),TRAFD1,-0.814
TTCTTGGTACTGAGAGGTCATG,sensor-assay potency score (higher = more potent),TPRX1,-1.73
TTTCGTTGTCTCGAAGGGCTGT,sensor-assay potency score (higher = more potent),TRAPPC2L,0.949
TTGGAGTTGGTGACGTAGCCGT,sensor-assay potency score (higher = more potent),TRAPPC2L,-0.459
TAGGGGTAGGAGCAGCTCTGTG,sensor-assay potency score (higher = more potent),TPRX1,-1.84
TGTAGCTTCCGGAACATGCTGC,sensor-assay potency score (higher = more potent),TRAPPC2L,0.0954
TTGTGGGAGCCCGTGTATCTGC,sensor-assay potency score (higher = more potent),TPPP3,-1.44
TTGCACATCACGTCTGTGTAGG,sensor-assay potency score (higher = more potent),TRAPPC2L,0.239
